Sampled rows, rich in hits. Any-hit rate of the full collection: about 4.8%.
ALOX15 inhib: inhibitors of human 15-lipoxygenase (ALOX15) | P16050 | purified 15hLO-1, xylenol orange hydroperoxide absorbance | Potency, µM (titrated, usually from 57.1 µM), inactives show top-dose activity change, negative = inhibition, hits mostly inhibitors | 74,000 tested, 1.4% active; note: % is set by controls: 0 for no effect and ±100 for the full control effect; nearly all actives have a fitted effect of over 55% in size
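Purified human 15hLO-1 (40 nM) in 25 mM Hepes pH 7.5, 0.01% Triton X-100, preincubated 15 min RT with compound, then 50 uM arachidonic acid for 6 min. Hydroperoxide read by ferrous/xylenol orange, 30 min; 573/405 nm absorbance ratio gave progress.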
ERK AVP inh: vasopressin-driven ERK pathway inhibition; HEK293-V1b, vasopressin-stimulated pERK AlphaScreen; Potency, µM (highest dose often 57.5 µM), inactives show top-dose activity, negative = inhibition, hits mostly inhibitors; 72,000 tested, 0.99% active; note: % is set by controls: 0 for no effect and ±100 for the full control effect; nearly all actives have a fitted effect of over 55% in size
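HEK293 cells stably expressing V1b receptor, seeded overnight in 1% FBS, were treated with compounds for 30 min at 37C, then stimulated 5 min with 25 nM vasopressin; phospho-ERK read by AlphaScreen SureFire after lysis.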
HEK293 cAMP ctrl: parental HEK293 cAMP activation (counter-screen). Potency, µM (doses to about 57.1 µM), inactives show at the top dose activation, most hits filed as activators. 73,000 tested, 2.5% active. parental HEK293 CNG cAMP sensor, membrane potential fluorescence; note: % of control where 0% means no effect; nearly all actives have a fitted effect of over 55% in size
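Counterscreen for endogenous-receptor signalling: CNG-channel HEK 293 cells report cAMP rise by membrane depolarization. After 60 min dye equilibration with 100 uM RO 20-1724, compounds incubated 30 min before bottom-read fluorescence at 590 nm.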
TSHR agonist: TSH receptor (human) agonism. P16473. HEK293-CNG-TSHR cells (CNG channel as cAMP sensor), membrane potential dye, cAMP. Potency, µM (top dose mostly 57.1 µM), for inactives: at the highest dose activation, actives largely listed as activators. 73,000 tested, 0.48% active. AID 926; active = well fitted activation curve with a large enough effect in the main read-out, with a control signal flat, not every such curve was filed as active; inconclusive = small, poorly fitted or top-dose-only effect, or a change in a side signal; inactive = no such curve, though single readings can be large or run the other way; % of control where 0% means no effect;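 note: the control signal comes from parental cells without the receptor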
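HEK 293 cells stably expressing TSHR and a cAMP-gated CNG channel; parental CNG-only cells as counterscreen. Cells preloaded 60 min with membrane potential dye plus 100 uM RO 20-1724, then compound 30 min; fluorescence read at 590 nm.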
Casp7 inh: allosteric or competitive inhibitors of human caspase-7 | 75,000 tested, 0.02% active | Potency, µM (highest dose often 57.5 µM), inactives show top-dose activity change, negative = inhibition, hits mostly inhibitors | recombinant caspase-7, Ac-DEVD-AFC fluorescence rate | P55210; active = well fitted inhibition curve with a large enough effect in the main read-out, with a control signal flat, not every such curve was filed as active; inconclusive = small, poorly fitted or top-dose-only effect, or a change in a side signal; note: % of control where 0% means no effect
Casp1 inh: allosteric or competitive inhibitors of human caspase-1 | P29466 | Caspase-1 enzyme, Ac-WEHD-AFC fluorogenic rate | Potency, µM (highest dose often 57.5 µM), inactives show at the highest dose activity change, negative = inhibition, actives largely listed as inhibitors | 75,000 tested, 0.03% active | AID 900;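 note: plate controls were vehicle for no effect and no substrate for full effect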
* marks the source's active call; other numbers are inactive results; [ ] = another dose, or the depositor's remark. Unless noted, calls come from the whole dose curve; as a rule, active = well fitted curve in the direction sought with a large enough effect; inconclusive = small, poorly fitted or top-dose-only effect, or another doubt; inactive = no such curve, though single readings can be large; an effect the other way counts as inactive or inconclusive. Potency is the fitted concentration of half-maximal effect.

Screening c1nc(N2CC2)c2cnn([C@@H]3CCCCO3)c2n1 returned ALOX15 inhib 1%[11.4 µM], ERK AVP inh -6%[11.5 µM], HEK293 cAMP ctrl 10%[11.4 µM], TSHR agonist 0%[11.4 µM], Casp7 inh -1%[11.5 µM] and Casp1 inh 1%[11.5 µM].
CC(C)=CCCC1(C)C=Cc2c(O)c3c(c(CC=C(C)C)c2O1)OC12C(=CC4CC1C(C)(C)OC2(C/C=C(/C)C(=O)O)C4=O)C3=O (stereo not given) was read as ALOX15 inhib 16µM*, ERK AVP inh inconclusive, Casp7 inh -15% and Casp1 inh -5%.
O=C(c1ccc2nc(-c3ccco3)c(-c3ccco3)nc2c1)N1CCC2(CC1)OCCO2 was read as ALOX15 inhib 4µM*, ERK AVP inh inconclusive, HEK293 cAMP ctrl 19%, TSHR agonist -4%, Casp7 inh inconclusive and Casp1 inh inconclusive.
`CC(C)C[C@H](NP(=O)(O)O[C@@H]1O[C@@H](C)[C@@H](O)[C@@H](O)[C@H]1O)C(=O)N[C@@H](Cc1c[nH]c2ccccc12)C(=O)O` gave ALOX15 inhib 8%, ERK AVP inh -12%, HEK293 cAMP ctrl -3%, TSHR agonist 2%, Casp7 inh 1% and Casp1 inh -1%.
CN(C(=O)Cc1ccc(Cl)c(Cl)c1)[C@H](CN1CCCC1)c1ccccc1 was read as ALOX15 inhib -5%[25.6 µM], ERK AVP inh 50%, HEK293 cAMP ctrl 32µM*, TSHR agonist inconclusive, Casp7 inh 0% and Casp1 inh 2%.
Screening CC(C)=CCCC(C)C1CC[C@@]2(C)C3=C(CC[C@@]12C)C1(C)CCC(O)C(C)(C)C1CC3 (stereo not given in full) returned ALOX15 inhib inconclusive, ERK AVP inh -6%, Casp7 inh -2% and Casp1 inh 0%.
For O=C(O)CSCC(=O)O the results were ALOX15 inhib -2%[11.4 µM], ERK AVP inh -6%[11.5 µM], HEK293 cAMP ctrl 5%[11.4 µM], TSHR agonist 2%[11.4 µM], Casp7 inh 1%[11.5 µM] and Casp1 inh 2%[11.5 µM].
`C[CH2][Hg][S]c1ccccc1C(=O)O` gave ALOX15 inhib 1.3µM*, ERK AVP inh 10µM*, Casp7 inh -1% and Casp1 inh -4%.
`CC(=O)N(C1=NCCCS1)c1ccc(F)cc1` gave ALOX15 inhib -8%, ERK AVP inh 0%, HEK293 cAMP ctrl 1.6µM*, TSHR agonist inconclusive, Casp7 inh 2% and Casp1 inh 0%.
Screening CCCCCCn1c(N)c(C(=O)NCCN2CCOCC2)c2nc3ccccc3nc21 returned ALOX15 inhib 16µM*, ERK AVP inh -16%, HEK293 cAMP ctrl 6%, TSHR agonist 19% and Casp7 inh inconclusive.
Screening Cc1c(C(=O)c2cccc3ccccc23)c2cccc3c2n1[C@H](CN1CCOCC1)CO3 returned ALOX15 inhib inconclusive, ERK AVP inh 32%, HEK293 cAMP ctrl 22%, Casp7 inh -1% and Casp1 inh 0%.
For CC(C)CCCC1(C)C=Cc2c(O)c3c(c(CCC(C)C)c2O1)OC12C(CC4CC1C(C)(C)OC2(CCC(C)C(=O)O)C4O)C3=O (stereo not given) the results were ALOX15 inhib inconclusive, ERK AVP inh 28%, Casp7 inh -14% and Casp1 inh -6%.
CN1[C@@H]2CC[C@H]1CC(O[C@@H](c1ccccc1)c1ccccc1N)C2 (stereo not given in full) was read as ALOX15 inhib 12%, ERK AVP inh -7%, HEK293 cAMP ctrl -3%, TSHR agonist 21%, Casp7 inh -2% and Casp1 inh 4%.
`N#CSCSC#N` gave ALOX15 inhib 4%, ERK AVP inh 16µM*, HEK293 cAMP ctrl -14%, TSHR agonist inconclusive, Casp7 inh 1% and Casp1 inh 3%.
Screening CN(C(=O)c1ccco1)C1(c2ccccc2Cl)CCCCC1=O (stereo not given) returned ALOX15 inhib 13%, ERK AVP inh -19%, HEK293 cAMP ctrl 20µM*, TSHR agonist inconclusive, Casp7 inh -3% and Casp1 inh -1%.
`C[C@@]12CCC3C(CCC4=CC(=O)CC[C@]43C)C1CCC2O` (stereo not given in full) gave ALOX15 inhib -10%, ERK AVP inh 32µM*, Casp7 inh -12% and Casp1 inh -3%.
N#Cc1ccc(CN2CCCC3(CCN(C(=O)Oc4ccccc4)CC3)C2)cc1 was read as ALOX15 inhib 6%, ERK AVP inh 4%, HEK293 cAMP ctrl 16µM*, TSHR agonist inconclusive, Casp7 inh -2% and Casp1 inh 1%.
Cc1ccc(OP(=O)(Oc2ccc(C)cc2)N2C=Cc3ccccc3[C@H]2C#N)cc1 was read as ALOX15 inhib 9%[11.4 µM], ERK AVP inh -18%[11.5 µM], HEK293 cAMP ctrl 28%[11.4 µM], TSHR agonist 5%[11.4 µM], Casp7 inh -3%[11.5 µM] and Casp1 inh 0%[11.5 µM].
`CNc1ccc2oc(C[C@H]3O[C@]4(CC[C@H]3C)O[C@H]([C@H](C)C(=O)c3ccc[nH]3)[C@H](C)C[C@H]4C)nc2c1C(=O)O` gave ALOX15 inhib 37%[25.6 µM], ERK AVP inh 5µM*, HEK293 cAMP ctrl 11%, TSHR agonist -1%, Casp7 inh -21% and Casp1 inh -10%.
Oc1ccc(Cl)cc1Cc1cc(Cl)ccc1O was read as ALOX15 inhib 13µM*, ERK AVP inh -6%, HEK293 cAMP ctrl 26%, TSHR agonist -14%, Casp7 inh -18% and Casp1 inh inconclusive.
For COC(=O)c1c(C)oc2ccc(OC(=O)N3CCOCC3)cc12 the results were ALOX15 inhib 13%, ERK AVP inh -13%, HEK293 cAMP ctrl 5%, TSHR agonist 25µM*, Casp7 inh -1% and Casp1 inh -1%.
Screening COc1c(CC=C(C)C)c2c(c3oc(=O)c(-c4ccc(O)cc4)c(O)c13)C=CC(C)(C)O2 returned ALOX15 inhib -4%, ERK AVP inh 11%, Casp7 inh -3% and Casp1 inh 0%.
